Several values for one entry are separate records, joined by “and”; a condition that tells them apart may be missing. Identical values can stand only once. A number with no mark means an inactive call. Results filed as inconclusive are left out. Activity calls are given as the source filed them. Unless noted, the call rests on the fitted dose curve; in most records, active means well fitted curve in the direction sought with a large enough effect; inconclusive means small, poorly fitted or top-dose-only effect, or another doubt; inactive means no such curve, though single readings can be large; an effect the other way counts as inactive or inconclusive. Where only a bound is given, the exact number is not on record here.

The results in this text go back to PubChem BioAssay (NCATS).

Assay [1] in a line: Cell Viability - Jurkat (AID 426;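 active means dose-dependent loss of cell ATP signal giving a full or clear fitted curve, ranked by lower potency value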;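 further: potency means the concentration at half of the fitted maximal effect; cells exposed to compound for 40 hours at 37 °C before ATP read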). Particulars: qHTS. In outline:
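Cells of the human T-cell leukemia line Jurkat (E6-1) are seeded at 5000 per well, treated with compound across a concentration range for 40 hours at 37 °C, then lysed with CellTiter-Glo; luminescence reports ATP.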

Assay [2] can be described thus: Cell Viability - Hek293 (AID 427;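 active means compounds whose dose-response curve shows a full or clear partial loss of cell viability, called from curve shape rather than a numeric limit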;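 further: potency means the concentration at half of the fitted maximal effect; cells exposed to compound for 40 hours at 37 °C before reading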). Particulars: qHTS. In outline:
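Luminescent ATP read-out (CellTiter-Glo, 20 min RT) after 40 hr compound exposure at 37 °C in complete medium. Signal normalized to DMSO (basal) and 100 uM tamoxifen (100% inhibition); concentration-response fitted with the standard Hill equation to give AC50.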

Assay [3] can be described thus: Cell Viability - NIH 3T3 (AID 541).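 Further: plate controls were DMSO alone for no effect and tamoxifen positive control for full effect; nearly all actives have a fitted effect of over 25% in size.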 Particulars: NIH 3T3 cell viability, qHTS; activity change, negative = cytotoxicity: at 92.2 µM (top of the series). In outline:
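Cells seeded at 1000/well, rested 5 hr at 37 °C, then dosed and incubated 40 hr at 37 °C. CellTiter-Glo added, 20 min room temperature, luminescence read. AC50 by Hill fit.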

The nature of assay [4]: Cell Viability - SH-SY5Y (AID 544).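 Further: 0% = DMSO alone and -100% = 100 µM tamoxifen; nearly all actives have a fitted effect of over 55% in size.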 Particulars: SH-SY5Y neuroblastoma cell viability; viability change, negative = cytotoxic: at 92.2 µM (top of the series). In outline: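 Cells were plated at 1500 per well and allowed 5 hr at 37 °C. Compounds were added across a concentration range and incubated 40 hr at 37 °C. CellTiter-Glo was added for 20 min at room temperature before luminescence reading.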

Assay [5] in a line: Cellular Toxicity (caspase-3) BJ (AID 658). Particulars: BJ fibroblasts, luminescence; Potency: caspase-3 activation; series mostly up to 91.7 µM. Summed up:
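qHTS, BJ fibroblasts, 1000 cells/well; 5 hr preincubation, 16 hr compound, 37 °C; Caspase-Glo 3/7 reagent, 1 hr RT; luminescence. DMSO = 0%, 10 uM staurosporine = 100%. Hill-equation AC50.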

Assay [6] can be described thus: Cellular Toxicity (caspase-3) MRC-5 (AID 659). Particulars: MRC-5 cells, luminescence, normalized: DMSO 0%, 10 µM staurosporine 100%; series mostly up to 91.7 µM. Summed up: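 MRC-5 fibroblasts, 1500/well; 16 h cpd, 37 °C; Caspase-Glo 3/7, 1 h RT; lumi read. Norm: DMSO = 0%, 10 uM staurosporine = 100%. Hill-fit AC50 from qHTS conc-response.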
The target of assay [7] is Cytochrome P450 3A4 (Homo sapiens) (UniProt P08684). Description: qHTS Assay for Inhibitors and Substrates of Cytochrome P450 3A4 (AID 884). Further: nearly all actives have a fitted effect of over 50% in size. Further: potency means the concentration at half of the fitted maximal effect. Particulars: recombinant CYP3A4, Luciferin-PPXE luminescence; series mostly up to 57.1 µM. Summed up: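 Luminescent readout of luciferin produced by CYP3A4 (20 nM) dealkylation of Luciferin-PPXE, 25 uM (its KM). NADPH-driven reaction ran 60 min at RT after 10 min compound preincubation; data scaled to 57 uM ketoconazole as 100% inhibition.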
Chain of Cytochrome P450 3A4 (Homo sapiens) (P08684 whole entry, looked up): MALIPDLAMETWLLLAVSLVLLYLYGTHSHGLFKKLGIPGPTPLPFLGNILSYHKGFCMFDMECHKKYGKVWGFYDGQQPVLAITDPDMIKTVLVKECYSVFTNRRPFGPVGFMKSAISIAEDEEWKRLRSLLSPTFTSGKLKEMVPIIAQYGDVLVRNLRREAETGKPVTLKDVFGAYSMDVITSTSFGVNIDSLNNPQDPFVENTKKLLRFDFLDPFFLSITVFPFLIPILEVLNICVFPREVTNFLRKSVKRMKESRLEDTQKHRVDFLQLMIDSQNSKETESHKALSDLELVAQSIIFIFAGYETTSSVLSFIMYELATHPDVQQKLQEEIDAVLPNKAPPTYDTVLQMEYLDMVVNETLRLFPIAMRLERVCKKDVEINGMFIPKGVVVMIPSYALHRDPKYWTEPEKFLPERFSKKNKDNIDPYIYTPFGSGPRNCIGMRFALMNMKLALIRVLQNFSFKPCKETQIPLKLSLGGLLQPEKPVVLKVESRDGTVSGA

The target in assay [8] is Vitamin D3 receptor (Homo sapiens) (UniProt P11473). The assay can be described thus: qHTS assay for small molecule antagonists of vitamin D receptor signaling (AID 588541; calls by dose curve;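 further: receptor activated by calcitriol during compound treatment; on the % scale 0 is the no-effect control and ±100 the full control effect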). Particulars: HEK293T VDR-UAS-bla, beta-lactamase ratio, antagonist mode; series mostly up to 76.7 µM. Summed up:
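VDR-UAS-bla HEK293T cells in 2% charcoal-stripped FBS were stimulated with 1-alpha,25-dihydroxyvitamin D3 (3 nM final) plus compound for 16 h at 37 C. The beta-lactamase CCF4 readout was normalized to 50 nM agonist and DMSO, and Hill fits gave IC50.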

Assay [9] has the same target. The assay can be described thus: qHTS assay for small molecule agonists of vitamin D receptor signaling (AID 588543; calls by dose curve;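 further: 0% = DMSO basal and 100% = reference agonist control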). Particulars: HEK293T VDR-UAS-bla, beta-lactamase ratio, 16 h; series mostly up to 76.8 µM. Summed up:
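Measured: β-lactamase reporter activity (CCF4, 405 nm excitation, 460/530 nm emission) in HEK293T VDR-UAS-bla cells after 16 h compound exposure at 37 °C. Normalization against 50 nM 1α,25-dihydroxyvitamin D3 and DMSO; Hill-fit EC50.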

Assay [10] addresses Thyroid hormone receptor beta (Homo sapiens) (UniProt P10828). Description: qHTS assay for small molecule agonists of thyroid hormone receptor beta signaling (AID 588545; calls by dose curve;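 further: 0% = DMSO only and 100% = 10 nM T3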). Particulars: TR-UAS-bla GripTite HEK 293, beta-lactamase ratio, agonist mode, 18 h; series mostly up to 76.7 µM. In outline: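 Compounds were tested as agonists in TR-UAS-bla-GripTite HEK 293 cells. After 18 hrs at 37 C, CCF4 substrate was added and fluorescence read after 2 hrs at room temperature.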

For assay [11], the target named is Voltage-gated inwardly rectifying potassium channel KCNH2 (Homo sapiens) (UniProt Q12809). The assay can be described thus: qHTS Assay for Small Molecule Inhibitors of the Human hERG Channel Activity (AID 588834).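 Further: top concentration of the series differs between compounds; on the % scale 0 is the no-effect control and ±100 the full control effect; lower thallium flux fluorescence means stronger hERG block; nearly all actives have a fitted effect of over 50% in size.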 Particulars: U2OS BacMam hERG, FluxOR thallium flux fluorescence; series mostly up to 92.2 µM. In outline:
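Homogeneous FluxOR thallium flux assay using hERG-expressing U2OS cells (BacMam). Compound treatment about 10 minutes preceded stimulation; reduced fluorescence taken as channel block.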

Assay [12] can be described thus: qHTS assay for small molecule agonists of the antioxidant response element (ARE) signaling pathway (AID 651741; active means well fitted activation curve with a large enough effect in the signal ratio; the % refers to the signal ratio; further: potency means the concentration at half of the fitted maximal effect; on activation: % of control where 0% means no effect). Particulars: HepG2 ARE-bla reporter, beta-lactamase FRET ratio, 16 h; series mostly up to 96 µM. Summed up:
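Stably integrated ARE-beta-lactamase reporter HepG2 cells; 16 h compound incubation, 37 C; LiveBLAzer FRET substrate 2 h at room temperature; fluorescence intensity.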

Assay [13] can be described thus: qHTS assay for small molecule activators of the p53 signaling pathway (AID 651743; active means well fitted activation curve with a large enough effect in the signal ratio, not every such curve was filed as active; the % refers to the signal ratio; further: % of control where 0% means no effect). Particulars: HCT-116 p53RE-bla, beta-lactamase FRET ratio, 16 h; activation: stronger effect = higher value. Summed up: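 Following 16 hours of compound exposure at 37 C, HCT-116 cells bearing the p53RE-bla reporter were loaded with LiveBLAzer B/G FRET substrate for 2 hours at room temperature and fluorescence intensity was recorded.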

Assay [14] is described as follows: qHTS assay for small molecule activators of the nuclear factor-kappa B (NF-kB) signaling pathway (AID 651749; active means well fitted activation curve with a large enough effect in the signal ratio; the % refers to the signal ratio; further: % of control where 0% means no effect). Particulars: NF-kB-bla ME-180 cells, beta-lactamase FRET ratio, 16 h; stronger effect = higher value. In outline: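 In this qHTS format, compounds acting as activators increase NF-kB-driven beta-lactamase in ME-180 cells, measured as disrupted FRET after 16 hr exposure at 37C and 5% CO2.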

Assay [15] in a line: qHTS assay for small molecule disruptors of the mitochondrial membrane potential - 1 hr assay (AID 651754; calls by dose curve; further: nearly all actives have a fitted effect of over 35% in size; further: potency means the concentration at half of the fitted maximal effect). Particulars: series mostly up to 92.2 µM. Summed up:
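Loss of mitochondrial potential shifts the cationic dye from red mitochondrial aggregates to green cytoplasmic monomers. Cells (HepG2) are treated with compound for 1 hr before a 30 min dye incubation at 37C.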

Assay [16] concerns the target Tumor necrosis factor (Homo sapiens) (UniProt P01375). The assay can be described thus: qHTS assay to identify small molecules that stimulate Tumor Necrosis Factor-alpha (TNF-alpha) secretion (AID 651757; active means well fitted curve in the direction sought with a large enough effect in the signal ratio; the % refers to the signal ratio; further: potency means the concentration at half of the fitted maximal effect). Particulars: Human cells, HTRF 665/615 ratio; series mostly up to 92.2 µM. Summed up: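 Human monocytic THP-1 cells are plated, treated with compound and held at 37 C for 17 hrs. Labeled anti-TNF-alpha antibody mixture is then added; after 3 hr at room temperature, TR-FRET signal reports secreted TNF-alpha.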

The target in assay [17] is Nuclear receptor ROR-gamma (Homo sapiens) (UniProt P51449). The assay can be described thus: qHTS assay for small molecule antagonists of the retinoid-related orphan receptor gamma (ROR-gamma) signaling pathway (AID 651802).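 Further: CHO cells with doxycycline-induced ROR-gamma expression; on the % scale 0 is the no-effect control and ±100 the full control effect; nearly all actives have a fitted effect of over 60% in size.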 Particulars: ROR-gamma antagonist cell reporter assay; series mostly up to 92.2 µM. Summed up: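 Steps: cells dispensed; compound or DMSO transferred by pin tool; doxycycline added to induce the ROR response element-driven luciferase; plates held 16hr at 37C; ONE-Glo added and luminescence measured.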
Chain of Nuclear receptor ROR-gamma (Homo sapiens) (P51449 whole entry, looked up): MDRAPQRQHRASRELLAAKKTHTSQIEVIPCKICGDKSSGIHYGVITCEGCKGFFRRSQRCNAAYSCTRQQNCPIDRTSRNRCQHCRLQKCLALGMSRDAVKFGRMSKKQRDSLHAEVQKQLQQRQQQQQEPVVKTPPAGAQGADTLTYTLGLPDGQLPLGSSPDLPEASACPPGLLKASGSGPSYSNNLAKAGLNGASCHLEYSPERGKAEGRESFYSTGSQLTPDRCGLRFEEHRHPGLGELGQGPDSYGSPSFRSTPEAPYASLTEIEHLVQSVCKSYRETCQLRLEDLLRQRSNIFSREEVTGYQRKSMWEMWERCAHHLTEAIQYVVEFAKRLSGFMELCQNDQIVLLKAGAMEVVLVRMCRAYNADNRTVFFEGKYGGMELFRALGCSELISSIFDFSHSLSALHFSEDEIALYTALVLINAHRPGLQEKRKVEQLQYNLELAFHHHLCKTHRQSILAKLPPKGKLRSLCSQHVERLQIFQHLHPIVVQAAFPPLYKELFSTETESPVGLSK

Assay [18] in a line: qHTS assay for small molecule antagonists of the retinoid-related orphan receptor gamma (ROR-gamma) signaling pathway - cell viability counter screen (AID 720652; active means well fitted curve in the direction sought with a large enough effect in the repeat runs; an effect the other way counts as inactive or inconclusive;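 further: CHO reporter cells with doxycycline-induced ROR-gamma expression; compound exposure lasted 16 hr before ATP read; on the % scale 0 is the no-effect control and ±100 the full control effect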). Particulars: RORgamma reporter cell line viability counter screen; series mostly up to 92.2 µM. In outline:
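Steps: seed CHO cells bearing TET-inducible ROR and ROR response element-luciferase; rest 5 hr at 37 C; add compound, then doxycycline; incubate 16 hr; add CellTiter-Glo and read luminescence as ATP-based viability.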

Assay [19] is described as follows: qHTS assay for small molecule activators of the human pregnane X receptor (PXR) signaling pathway (AID 720659; call rule not given here; further: 0% is about no effect). Particulars: DPX-2 HepG2 CYP3A4-luciferase, 24 h; series mostly up to 92.3 µM.
The target in assay [20] is Glucocorticoid receptor (Homo sapiens) (UniProt P04150). The assay can be described thus: qHTS assay for small molecule agonists of glucocorticoid receptor signaling (AID 588532; active means well fitted curve in the direction sought with a large enough effect in the signal ratio, with a control signal flat; the % refers to the signal ratio;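 further: 100% = dexamethasone at 0.1 µM and 0% = DMSO only wells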). Particulars: HeLa MMTV-bla, beta-lactamase ratio, agonist, 18 h; stronger effect = higher value; percent of dexamethasone control, DMSO zero. In outline:
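Cells were plated and rested 3-5 h at 37 C, compounds were added in titration and incubated 18 h, then CCF4 substrate was loaded for 2 h at RT before reading blue/green fluorescence. EC50 came from Hill-equation fitting.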

Chain of Thyroid hormone receptor beta (Homo sapiens) (P10828 whole entry, looked up): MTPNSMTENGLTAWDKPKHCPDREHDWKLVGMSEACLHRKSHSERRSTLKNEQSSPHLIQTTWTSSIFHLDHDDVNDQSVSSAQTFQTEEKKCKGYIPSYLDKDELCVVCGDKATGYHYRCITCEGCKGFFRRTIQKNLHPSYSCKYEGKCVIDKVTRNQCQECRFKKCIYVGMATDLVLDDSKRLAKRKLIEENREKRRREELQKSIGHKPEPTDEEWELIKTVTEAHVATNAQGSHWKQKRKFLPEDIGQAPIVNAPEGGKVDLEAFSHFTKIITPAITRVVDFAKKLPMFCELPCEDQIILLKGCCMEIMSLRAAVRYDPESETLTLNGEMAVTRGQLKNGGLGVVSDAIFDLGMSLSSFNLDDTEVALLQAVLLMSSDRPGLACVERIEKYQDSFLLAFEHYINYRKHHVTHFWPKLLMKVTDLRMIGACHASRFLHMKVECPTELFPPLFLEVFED
Chain of Voltage-gated inwardly rectifying potassium channel KCNH2 (Homo sapiens) (Q12809 whole entry, looked up): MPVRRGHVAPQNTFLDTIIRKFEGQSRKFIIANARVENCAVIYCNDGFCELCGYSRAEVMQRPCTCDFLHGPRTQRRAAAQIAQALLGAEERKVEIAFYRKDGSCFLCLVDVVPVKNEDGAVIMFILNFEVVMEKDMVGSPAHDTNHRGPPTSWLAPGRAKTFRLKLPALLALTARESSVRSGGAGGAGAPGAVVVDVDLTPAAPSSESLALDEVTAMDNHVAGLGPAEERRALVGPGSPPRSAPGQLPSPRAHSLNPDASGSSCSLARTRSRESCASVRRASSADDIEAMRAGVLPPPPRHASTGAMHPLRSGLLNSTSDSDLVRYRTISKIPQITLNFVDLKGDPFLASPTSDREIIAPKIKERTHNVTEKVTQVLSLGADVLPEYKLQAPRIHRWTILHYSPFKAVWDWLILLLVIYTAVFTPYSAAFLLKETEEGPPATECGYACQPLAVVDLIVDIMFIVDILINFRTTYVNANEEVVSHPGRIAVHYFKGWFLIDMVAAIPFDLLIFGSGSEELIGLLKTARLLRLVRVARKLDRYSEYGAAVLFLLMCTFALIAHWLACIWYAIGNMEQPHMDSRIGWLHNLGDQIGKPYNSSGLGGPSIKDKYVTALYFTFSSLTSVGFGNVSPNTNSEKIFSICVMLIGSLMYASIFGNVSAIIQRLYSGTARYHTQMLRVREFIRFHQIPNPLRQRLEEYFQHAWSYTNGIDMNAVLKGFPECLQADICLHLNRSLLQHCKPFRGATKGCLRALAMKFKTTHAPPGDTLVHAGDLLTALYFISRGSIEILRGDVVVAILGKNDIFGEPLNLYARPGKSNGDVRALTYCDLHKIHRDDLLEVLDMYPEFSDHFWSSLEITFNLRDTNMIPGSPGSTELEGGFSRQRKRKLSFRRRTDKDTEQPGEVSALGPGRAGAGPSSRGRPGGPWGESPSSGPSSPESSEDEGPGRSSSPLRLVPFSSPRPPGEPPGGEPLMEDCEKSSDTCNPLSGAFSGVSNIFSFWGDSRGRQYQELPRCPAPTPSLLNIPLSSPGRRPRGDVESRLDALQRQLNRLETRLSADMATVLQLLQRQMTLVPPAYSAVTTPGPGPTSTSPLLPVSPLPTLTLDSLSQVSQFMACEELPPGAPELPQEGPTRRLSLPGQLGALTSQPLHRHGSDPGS
Chain of Tumor necrosis factor (Homo sapiens) (P01375 whole entry, looked up): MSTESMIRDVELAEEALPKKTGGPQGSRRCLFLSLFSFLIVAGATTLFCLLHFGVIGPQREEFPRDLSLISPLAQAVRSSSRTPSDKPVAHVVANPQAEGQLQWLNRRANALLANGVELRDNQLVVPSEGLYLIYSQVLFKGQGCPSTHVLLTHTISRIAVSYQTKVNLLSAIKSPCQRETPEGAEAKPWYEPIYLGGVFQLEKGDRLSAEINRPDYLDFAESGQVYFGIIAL
Chain of Glucocorticoid receptor (Homo sapiens) (P04150 whole entry, looked up): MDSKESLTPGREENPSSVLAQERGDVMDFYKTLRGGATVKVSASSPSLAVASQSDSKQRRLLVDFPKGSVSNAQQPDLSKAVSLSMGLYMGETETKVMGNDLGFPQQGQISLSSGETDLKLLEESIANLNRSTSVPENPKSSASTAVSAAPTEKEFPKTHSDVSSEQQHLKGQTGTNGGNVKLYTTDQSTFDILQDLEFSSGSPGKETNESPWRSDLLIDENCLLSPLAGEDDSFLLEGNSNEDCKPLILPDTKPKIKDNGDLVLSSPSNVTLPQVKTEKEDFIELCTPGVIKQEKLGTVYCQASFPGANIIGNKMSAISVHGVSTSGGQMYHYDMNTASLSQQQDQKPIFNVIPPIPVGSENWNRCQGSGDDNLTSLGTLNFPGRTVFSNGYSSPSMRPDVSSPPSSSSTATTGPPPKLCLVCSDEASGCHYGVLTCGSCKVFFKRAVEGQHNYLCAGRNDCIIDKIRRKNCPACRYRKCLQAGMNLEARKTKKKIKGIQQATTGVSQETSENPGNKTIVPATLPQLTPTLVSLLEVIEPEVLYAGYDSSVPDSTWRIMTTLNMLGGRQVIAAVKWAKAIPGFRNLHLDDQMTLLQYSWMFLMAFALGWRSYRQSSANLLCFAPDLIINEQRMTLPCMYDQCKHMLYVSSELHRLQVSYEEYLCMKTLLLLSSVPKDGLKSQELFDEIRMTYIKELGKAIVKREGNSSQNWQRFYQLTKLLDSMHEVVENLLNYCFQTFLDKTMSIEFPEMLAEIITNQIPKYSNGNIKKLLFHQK
Chain of Vitamin D3 receptor (Homo sapiens) (P11473 whole entry, looked up): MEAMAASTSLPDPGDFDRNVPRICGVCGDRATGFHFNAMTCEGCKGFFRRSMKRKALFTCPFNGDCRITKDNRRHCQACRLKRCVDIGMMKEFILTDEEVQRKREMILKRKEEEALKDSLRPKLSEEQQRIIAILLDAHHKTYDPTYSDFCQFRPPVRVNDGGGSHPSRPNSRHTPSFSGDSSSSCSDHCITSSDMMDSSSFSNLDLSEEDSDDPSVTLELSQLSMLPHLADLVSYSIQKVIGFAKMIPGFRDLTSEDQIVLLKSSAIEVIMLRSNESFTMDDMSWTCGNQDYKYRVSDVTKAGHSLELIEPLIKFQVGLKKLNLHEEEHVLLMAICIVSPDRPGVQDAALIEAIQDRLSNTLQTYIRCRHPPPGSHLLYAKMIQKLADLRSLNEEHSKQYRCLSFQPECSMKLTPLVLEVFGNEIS

`c1ccncc1`: the Potency in [1] and in [2] was greater than 92 µM throughout. Besides, the activity change, negative = cytotoxicity in assay [3] was -13.1%. Besides, the Potency result in assay [4], in [5], in assay [7], in [8], in assay [9] and in assay [10] was “inactive” throughout. Further, the Potency result in assay [11], in [12], in assay [15], in [16], in [17] and in assay [18] was “inactive” in each case. In addition, the outcome in [6] and in assay [19] was inactive. The activation in assay [13] is -0.205%; in assay [14] it was 0.644%.

Regarding `Cc1cc(=O)oc2cc(O)cc(O)c12`, the Potency in assay [1] is greater than 92 µM; in [2], greater than 92 µM; in assay [12], 13.3 µM (active); in assay [16], 7.5 µM (active). For the same compound, the Potency result in assay [4], in [8], in [10], in assay [11], in assay [17] and in [18] was “inactive” each time. Besides, the activation in assay [20] is 9.06%; in assay [13], 10.2%. In addition, in [19], the call was inactive.

For `c1cc2c3c(c1)ccc1cccc(c13)C2`, the Potency in assay [1] and in assay [2] was greater than 92 µM throughout. The activity change, negative = cytotoxicity in assay [3] is -13.2%. The Potency entry in [4], in assay [5], in assay [8], in assay [9], in [10] and in assay [11] was “inactive” throughout. For the same compound, the Potency entry in assay [15], in assay [16], in assay [17] and in assay [18] was “inactive” throughout. Moreover, the call in assay [6] and in assay [19] was inactive. In addition, the activation is -6.79% in [20], -4.21% in assay [13] and -2.58% in assay [14].

For `CN(C)c1ccc(Cc2ccc(N(C)C)cc2)cc1`, the Potency in assay [1] and in assay [2] was greater than 92 µM in each case. The activity change, negative = cytotoxicity in assay [3] was -18.8%. The Potency result in [4], in assay [5], in [8], in [9], in assay [10] and in assay [18] was “inactive” throughout. The activation in assay [20] is 7.64% and -3.57%; in assay [13] it was 6.8% and -1.08%; in assay [14] it was -0.0867% and 0.169%.

Turning to `Nc1ccc2c(c1)C(=O)c1ccccc1C2=O`, the Potency in [1] is 49.6 µM; in [2] it was greater than 92 µM; in assay [7], 2.51 µM (active); in [12] it was 10.6 µM (active) and 48.6 µM (active); in assay [15] it was 1.33 µM (active). The Potency entry in assay [5], in assay [10], in [11], in assay [17] and in [18] was “inactive” in each case. The compound was called inactive in assay [6]. The activation in assay [20] is -3.44% and 1.5%; in [13], 2.17% and 5.16%; in [14], 1.2% and -1.21%.

Turning to `CCCCOC(=O)COc1ccc(Cl)cc1Cl`, the Potency in assay [1] and in assay [2] was greater than 92 µM each time. For the same compound, the activity change, negative = cytotoxicity in assay [3] was 1.3%. The Potency entry in assay [4], in assay [7], in [8], in assay [9], in assay [10] and in assay [12] was “inactive” throughout. The Potency result in assay [15], in assay [16], in assay [17] and in [18] was “inactive” in each case. Further, the compound was called inactive in assay [6] and in [19]. Besides, the activation was -0.84% and -2.7% in assay [13]; 1.36% and -1.12% in assay [14].
